# From PubChem BioAssay (NCI)
# The panel holds about 79,000 compounds, 15% with a hit somewhere; the sample as a whole holds those more often. A number with no mark means an inactive call. Cut-off read from the data, not from the text of the source: active = growth inhibition above about 70%; inactive = the rest.
# Test: NCI Yeast Anticancer Drug Screen. Data for the mec2-1 strain (AID 157)
# Settings: S. cerevisiae mec2-1 strain, at 1.2 µM, hits give high values
# Summary of the method: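 Each compound was tested on mec2-1 yeast, a strain altered in DNA damage repair or cell cycle control. Growth inhibition is reported relative to vehicle.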
row,SMILES,growth inhibition [%]
1,O=C(O)c1ccccc1C(=O)OC1CCc2ccccc2C1 (stereo unspecified),-6
2,CCOC(=O)/C(=C\c1cccc(C)c1)C(C)=O,0
3,NC(=S)N/N=C1\c2ccccc2CCC1CCC1(O)CCc2ccccc2C1=O (stereo unspecified),5
4,Cc1cccc2c(Cl)c3cccc(C)c3nc12,-10
5,CC(C)OC(=O)NNc1c(Cl)cc(Cl)cc1Cl,-3
6,Nc1ccc2c(c1)C(=O)c1c(F)cccc1-2,3
7,N#CSCC1COc2ccccc2O1 (stereo unspecified),-21
8,Cc1ccc(S(=O)(=O)NC(=O)C2C(=O)CC3(CCCCC3)CC2=O)cc1,-25
9,CC1=NN(C(=O)c2ccccc2O)C(=O)/C1=C/c1ccco1,-4

# Same assay, conditions: S. cerevisiae mec2-1 strain, at 3.7 µM, hits give high values
row,SMILES,growth inhibition [%]
1,CC(CN(C)C)C(=O)/C=C/c1ccc(Cl)c(Cl)c1 (stereo unspecified),5
2,CCCCCCNCCCNc1c2cc(OC)ccc2nc2cccc([N+](=O)[O-])c12,4
3,NC(=S)N1N=C2c3ccccc3CC[C@H]2[C@@H]1c1ccc(Cl)cc1,9
4,C/C(=N/NC(=S)Nc1ccccc1C)c1ccccn1,-10
5,O=C1/C(=C/c2ccc(Cl)c(Cl)c2)CNC/C1=C\c1ccc(Cl)c(Cl)c1,23
6,CC(C)OP(=O)(OC(C)C)C(=NCCO)NNc1ccc([N+](=O)[O-])cc1,-16
7,N#CCC(=O)N/N=C(\c1ccccc1)C(c1ccccc1)C1(O)C(=O)Nc2c(Cl)ccc(Cl)c21 (stereo unspecified),4
8,CC(C)(CN1CCCCC1)C(=O)CC(SCCS(=O)(=O)O)c1ccccc1 (stereo unspecified),-4
9,COC1=CCC23C(=O)C=CC(=O)C2(C1)C(=O)c1ccccc1C3=O (stereo unspecified),-4
10,CCCCN(CCCC)c1ccc(N=Nc2ccc(S(=O)(=O)O)cc2)cc1,43
11,c1ccc2nc3c(nc2c1)sc1ccccc13,5
12,O=C1c2ccccc2-c2ccc(N=Cc3ccccc3)cc21,-2
13,CNC(=S)N/N=C(/C)CCC/C(C)=N/NC(=S)NC,42
14,Nc1ccc(/C=C/c2ccc3cccnc3c2)cc1,-2
15,COc1ccc2c3c1OC(C)C31CC(=O)CCC1CC2 (stereo unspecified),-2
16,CCOC(=O)Nc1ccc(C)c(NC(=O)OCC)c1,8
17,CCN(CC)CCNc1ccc2nc(C)n3c4ccc(OC)cc4c(=O)c1c23,39
18,C[N+](C)([O-])CCCNc1c2ccccc2nc2cccc([N+](=O)[O-])c12,54

row,SMILES,growth inhibition [%]
1,O=C(c1cc(=O)c2ccc(O)cc2o1)c1ccc(Cl)cc1Cl,-13
2,CCCNC(=O)OCc1c(COC(=O)NCCC)c(-c2ccc(Cl)c(Cl)c2)n2c1CCC2,-40
3,O=C(Cc1ccccc1)NN1C(=O)C(Cl)C1c1cc(Br)cc(Br)c1O (stereo unspecified),19
4,CCOC(=O)C(Cc1c2ccccc2cc2ccccc12)(NC(C)=O)C(=O)OCC,0
5,O=[N+]([O-])/C=C/c1cc2ccc3ccccc3c2[nH]1,33
6,Fc1ccc(Nc2ccc3ccccc3c2)cc1,0
7,O=S1(=O)CCC2=CC(C(F)(F)F)=CC(C(F)(F)F)=CN21,61
8,O=C(Cc1ccccc1)NNc1nc(NNC(=O)c2ccncc2)nc(Nc2ccc([N+](=O)[O-])cc2)n1,9
9,CCCCS/C(=C(/C#N)C(N)=O)c1cc2c([nH]1)CCCC2,-22
10,O=C(O)c1ccccc1C(=O)OC1CCc2ccccc2C1 (stereo unspecified),-9
11,CCOC(=O)/C(=C\c1cccc(C)c1)C(C)=O,3
12,NC(=S)N/N=C1\c2ccccc2CCC1CCC1(O)CCc2ccccc2C1=O (stereo unspecified),13
13,Cc1cccc2c(Cl)c3cccc(C)c3nc12,-13
14,CC(C)OC(=O)NNc1c(Cl)cc(Cl)cc1Cl,-3
15,Nc1ccc2c(c1)C(=O)c1c(F)cccc1-2,2
16,N#CSCC1COc2ccccc2O1 (stereo unspecified),-33
17,Cc1ccc(S(=O)(=O)NC(=O)C2C(=O)CC3(CCCCC3)CC2=O)cc1,-30
18,CC1=NN(C(=O)c2ccccc2O)C(=O)/C1=C/c1ccco1,2

# Same assay, conditions: S. cerevisiae mec2-1 strain, at 5.0 µM (retest, dose inferred, filed as 0.5), hits give high values
row,SMILES,growth inhibition [%]
1,CC(CN(C)C)C(=O)/C=C/c1ccc(Cl)c(Cl)c1 (stereo unspecified),4
2,CCCCCCNCCCNc1c2cc(OC)ccc2nc2cccc([N+](=O)[O-])c12,9
3,NC(=S)N1N=C2c3ccccc3CC[C@H]2[C@@H]1c1ccc(Cl)cc1,7
4,C/C(=N/NC(=S)Nc1ccccc1C)c1ccccn1,-40
5,O=C1/C(=C/c2ccc(Cl)c(Cl)c2)CNC/C1=C\c1ccc(Cl)c(Cl)c1,-9
6,CC(C)OP(=O)(OC(C)C)C(=NCCO)NNc1ccc([N+](=O)[O-])cc1,-2
7,N#CCC(=O)N/N=C(\c1ccccc1)C(c1ccccc1)C1(O)C(=O)Nc2c(Cl)ccc(Cl)c21 (stereo unspecified),-11
8,CC(C)(CN1CCCCC1)C(=O)CC(SCCS(=O)(=O)O)c1ccccc1 (stereo unspecified),11
9,COC1=CCC23C(=O)C=CC(=O)C2(C1)C(=O)c1ccccc1C3=O (stereo unspecified),20
10,CCCCN(CCCC)c1ccc(N=Nc2ccc(S(=O)(=O)O)cc2)cc1,52
11,c1ccc2nc3c(nc2c1)sc1ccccc13,-32
12,O=C1c2ccccc2-c2ccc(N=Cc3ccccc3)cc21,4
13,CNC(=S)N/N=C(/C)CCC/C(C)=N/NC(=S)NC,66
14,Nc1ccc(/C=C/c2ccc3cccnc3c2)cc1,-1
15,COc1ccc2c3c1OC(C)C31CC(=O)CCC1CC2 (stereo unspecified),-15
16,CCOC(=O)Nc1ccc(C)c(NC(=O)OCC)c1,-2
17,CCN(CC)CCNc1ccc2nc(C)n3c4ccc(OC)cc4c(=O)c1c23,16
18,C[N+](C)([O-])CCCNc1c2ccccc2nc2cccc([N+](=O)[O-])c12,54

row,SMILES,growth inhibition [%]
1,O=C(c1cc(=O)c2ccc(O)cc2o1)c1ccc(Cl)cc1Cl,-30
2,CCCNC(=O)OCc1c(COC(=O)NCCC)c(-c2ccc(Cl)c(Cl)c2)n2c1CCC2,11
3,O=C(Cc1ccccc1)NN1C(=O)C(Cl)C1c1cc(Br)cc(Br)c1O (stereo unspecified),56
4,CCOC(=O)C(Cc1c2ccccc2cc2ccccc12)(NC(C)=O)C(=O)OCC,-6
5,O=[N+]([O-])/C=C/c1cc2ccc3ccccc3c2[nH]1,55
6,Fc1ccc(Nc2ccc3ccccc3c2)cc1,-2
7,O=S1(=O)CCC2=CC(C(F)(F)F)=CC(C(F)(F)F)=CN21,66
8,O=C(Cc1ccccc1)NNc1nc(NNC(=O)c2ccncc2)nc(Nc2ccc([N+](=O)[O-])cc2)n1,3
9,CCCCS/C(=C(/C#N)C(N)=O)c1cc2c([nH]1)CCCC2,-1
10,O=C(O)c1ccccc1C(=O)OC1CCc2ccccc2C1 (stereo unspecified),-20
11,CCOC(=O)/C(=C\c1cccc(C)c1)C(C)=O,-5
12,NC(=S)N/N=C1\c2ccccc2CCC1CCC1(O)CCc2ccccc2C1=O (stereo unspecified),-1
13,Cc1cccc2c(Cl)c3cccc(C)c3nc12,7
14,CC(C)OC(=O)NNc1c(Cl)cc(Cl)cc1Cl,0
15,Nc1ccc2c(c1)C(=O)c1c(F)cccc1-2,-48
16,N#CSCC1COc2ccccc2O1 (stereo unspecified),-27
17,Cc1ccc(S(=O)(=O)NC(=O)C2C(=O)CC3(CCCCC3)CC2=O)cc1,12
18,CC1=NN(C(=O)c2ccccc2O)C(=O)/C1=C/c1ccco1,19
